{"source": "PubChem BioAssay AID2613", "about": "(National Center for Advancing Translational Sciences (NCATS), 2010)", "note": "Records with an inconclusive call do not appear. Entries that show only a call come without a potency. Calls of active or inactive are those of the source. The call rests on the fitted dose curve; in most records, active means well fitted inhibition curve with a large enough effect; inconclusive means small, poorly fitted or top-dose-only effect; inactive means flat fitted curve, though single readings scatter.", "data": [{"molecular_target": "Lysosomal acid glucosylceramidase (Homo sapiens) (UniProt P04062)", "sequence (P04062 whole entry N409S)": "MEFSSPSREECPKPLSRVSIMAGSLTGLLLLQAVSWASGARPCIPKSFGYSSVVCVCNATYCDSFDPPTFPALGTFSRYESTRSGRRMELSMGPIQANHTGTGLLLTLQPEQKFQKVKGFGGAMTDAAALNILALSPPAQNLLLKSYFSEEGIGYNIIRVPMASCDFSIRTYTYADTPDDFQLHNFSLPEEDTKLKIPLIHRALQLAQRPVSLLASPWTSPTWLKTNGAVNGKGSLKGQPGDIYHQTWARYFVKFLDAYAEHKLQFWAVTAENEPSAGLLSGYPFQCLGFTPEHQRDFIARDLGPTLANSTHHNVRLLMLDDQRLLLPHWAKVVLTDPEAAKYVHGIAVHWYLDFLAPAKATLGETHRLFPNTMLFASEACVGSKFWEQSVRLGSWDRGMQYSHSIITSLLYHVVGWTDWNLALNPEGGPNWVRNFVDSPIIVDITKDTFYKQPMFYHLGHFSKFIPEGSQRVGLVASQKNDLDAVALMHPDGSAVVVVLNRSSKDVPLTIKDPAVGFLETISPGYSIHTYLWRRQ", "assay": "qHTS Assay for Inhibitors and Activators of N370S glucocerebrosidase as a Potential Chaperone Treatment of Gaucher Disease: Activity in N370S Spleen Homogenate Using a Red Fluorescent Substrate", "settings": "red fluorogenic substrate; series mostly up to 49.6 µM", "excerpt": "NIH Chemical Genomics Center [NCGC]\nNIH Molecular Libraries Probe Production Centers Network [MLPCN]\nAssay Submitter (PI): Wei Zheng\nGlucocerebrosidase (GC) catalyzes the hydrolysis of beta-glucocerebroside to glucose and ceramide in lysosomes. Mutations in the glucocerebrosidase gene result in Gaucher disease, an autosomal recessive lysosomal storage disorder. Many of the mutations encountered in patients with Gaucher disease are missense alterations that may cause misfolding, decreased stability and/or mistrafficking of this lysosomal protein. […] These inhibitors include iminosugar analogs and three non-iminosugar inhibitors identified from a previous HTS of 62,000 compounds with the wild type recombinant enzyme. However, the enhancement of enzyme activity by the chaperone action of an enzyme inhibitor must be balanced against the direct inhibition of the enzyme. An enzyme activator could also function as a chaperone by binding to the enzyme and helping to correct its misfolding and mistrafficking. While activators for GC have not yet been identified, they may have better therapeutic potential than inhibitors. Therefore the discovery and development of chemical activators may provide a new strategy for the chaperone therapy.\nWe have optimized a new assay using N370S mutant GC derived from the spleen of a Gaucher patient. […] In addition, the MLPCN compound library has expanded, which increases the chance of finding new and better probes.\nThis confirmation assay tests for compound activity in spleen homogenate from a patient homozygous for the N370S mutation using an alternate resorufin-based substrate.\nNCGC Assay Protocol Summary:\nThis is a fluorogenic enzyme assay with resorufin-beta-D-glucopyranoside as the substrate and mutant N370S glucocerebrosidase from human spleen homogenate as the enzyme preparation. Upon the hydrolysis of this fluorogenic substrate, the resulting product, […] which can be detected by a standard fluorescence plate reader. Data were normalized to the controls for basal activity (without enzyme) and 100% activity (with enzyme). The AC50 values were determined from concentration-response data modeled with the standard Hill equation.\nAssay buffer: 50 mM citric acid (titrated with potassium phosphate to pH 5.0), 100 mM potassium chloride, 10 mM sodium chloride, 1 mM magnesium chloride, 0.01% Tween-20.\n1536-well assay protocol:\n(1) Add 2 ul/well of spleen homogenate (27 ug final)\n(2) Add 23 nL compounds in DMSO solution. The final titration was 0.5 nM to 58 uM.\n(3) Add 2 ul of substrate (1 mM final)\n(4) Incubate at 37C for 40 min.\n(5) Add 2 ul stop solution (1M NaOH and 1M Glycine mixture, pH 10)\n(6) Detect the assay plate in a ViewLux plate reader (PerkinElmer) with Ex=365 nm and Em=440nm.\nKeywords: Glucocerebrosidase, beta-glucosidase, Gaucher Disease, pharmacological chaperone, chaperone therapy, high throughput screening, glucocerebrosidase inhibitor, MLSMR, MLSCN, NIH Roadmap, qHTS and NCGC", "values": [{"compound": "O=C(Nc1cnn(Cc2ccc(F)cc2)c1)c1cnn2c(C(F)F)cc(-c3ccccc3)nc12", "Potency": "inactive"}, {"compound": "CCOc1ccc(N(CC(=O)NC2CCCCCC2)S(=O)(=O)c2c(C)[nH]c(=O)[nH]c2=O)cc1", "Potency": "2.82 µM (active)"}, {"compound": "Cc1ccc(Cl)cc1NC(=O)c1ccccc1OCC(=O)Nc1ccc(Cl)cc1", "Potency": "inactive"}, {"compound": "O=C(/C=C/c1ccc(O)cc1)c1ccc(O)cc1O", "Potency": "4.47 µM (active)"}, {"compound": "Cc1ccc(S(=O)(=O)Nc2ccc(C(=O)NCc3ccccc3)cc2)cc1", "Potency": "inactive"}, {"compound": "CCC(C)NC(=O)COC(=O)c1ccccc1OCC(=O)Nc1ccc(Br)cc1", "note": "(stereo not given)", "Potency": "inactive"}, {"compound": "CCCNC(=O)COC(=O)c1ccccc1OCC(=O)Nc1ccc(Br)cc1", "Potency": "inactive"}, {"compound": "COc1ccc(Nc2nc(-c3cccs3)nc3ccccc23)cc1", "Potency": "2.51 µM (active)"}, {"compound": "CSc1ccc(NC(=O)Nc2cc(C)ccn2)cc1", "Potency": "inactive"}, {"compound": "Cc1cc(Nc2cccc(Cl)c2)nc2ccc(NC(=O)C3CCC(C)CC3)cc12", "note": "(stereo not given)", "Potency": "inactive"}, {"compound": "CCOc1ccccc1NC(=O)CN(c1ccc(C)cc1)S(=O)(=O)c1c(C)noc1C", "Potency": "inactive"}, {"compound": "CCc1ccc(NC(=O)c2cnn3c(C(F)F)cc(C)nc23)cc1", "Potency": "inactive"}, {"compound": "Cc1cc(N2CCC(C)CC2)nc2ccc(NC(=O)C3CCC(C)CC3)cc12", "note": "(stereo not given)", "Potency": "11.2 µM (active)"}, {"compound": "CCOc1ccc(N(CC(=O)Nc2ccc(C)cc2)S(=O)(=O)c2c(C)[nH]c(=O)[nH]c2=O)cc1", "Potency": "12.6 µM (active)"}, {"compound": "COc1cc(OC)c2c(N)c(C#N)c(C(F)(F)C(F)(F)F)nc2c1", "Potency": "inactive"}, {"compound": "N=c1c2c(-c3ccccc3)c(-c3ccccc3)n(Cc3ccco3)c2ncn1CCCn1ccnc1", "Potency": "7.94 µM (active)"}, {"compound": "CCC(C)c1ccc(NC(=O)c2cnn3c(C(F)F)cc(C)nc23)cc1", "note": "(stereo not given)", "Potency": "inactive"}, {"compound": "c1ccc2c(NCC3CCCO3)nc(N3CCOCC3)nc2c1", "note": "(stereo not given)", "Potency": "inactive"}, {"compound": "Cc1cc(C)n2ncc(C(=O)Nc3cccc(O)c3)c2n1", "Potency": "inactive"}, {"compound": "Cc1cc(N2CCOCC2)nc2ccc(NC(=O)C3CCC(C)CC3)cc12", "note": "(stereo not given)", "Potency": "3.16 µM (active)"}, {"compound": "COc1cc2c(cc1NC(=O)COC(=O)[C@@H](NC(=O)c1ccccc1)C(C)C)oc1ccccc12", "Potency": "inactive"}, {"compound": "COc1cccc(NC(=S)N(CCCN2CCOCC2)Cc2cn(C)c3ccccc23)c1", "Potency": "4.47 µM (active)"}, {"compound": "S=C(NCCCc1cnc[nH]1)NCCCN(Cc1ccc(Cl)c(Cl)c1)c1ccc(Br)cn1", "Potency": "2.24 µM (active)"}, {"compound": "Cc1cc(C)cc(N(CC(=O)NC2CCC(C)CC2)S(=O)(=O)c2c(C)[nH]c(=O)[nH]c2=O)c1", "note": "(stereo not given)", "Potency": "0.562 µM (active)"}, {"compound": "O=C(COc1ccccc1[N+](=O)[O-])Nc1ccc(Br)cc1", "Potency": "inactive"}, {"compound": "Cc1cc(C)n2ncc(C(=O)Nc3ccc(Cl)c(Cl)c3)c2n1", "Potency": "inactive"}, {"compound": "CC(C)(C)C(=O)OCCNc1nc(-c2ccccc2)nc2ccccc12", "Potency": "3.98 µM (active)"}, {"compound": "O=C(NCc1ccccc1)c1ccc(NS(=O)(=O)c2ccccc2)cc1", "Potency": "inactive"}, {"compound": "COc1ccccc1NC(=O)COc1ccccc1C(=O)Nc1ccccc1", "Potency": "inactive"}, {"compound": "COc1cc(OC)cc(C(=O)N[C@H](C(=O)OCC(=O)Nc2cccc(F)c2)C(C)C)c1", "Potency": "inactive"}, {"compound": "CC1(C)CC(=O)C2=C(C1)c1c(ccc3ccccc13)NC2c1ccc(Br)o1", "note": "(stereo not given)", "Potency": "inactive"}, {"compound": "Clc1ccccc1-c1nccc(NCc2ccccc2)n1", "Potency": "3.55 µM (active)"}, {"compound": "Cc1cc(N2CCOCC2)nc2ccc(NC(=O)CCC(=O)NC3CCCCC3)cc12", "Potency": "inactive"}, {"compound": "CCN(CC)c1cc(C)c2cc(NC(=O)C3CCC(C)CC3)ccc2n1", "note": "(stereo not given)", "Potency": "28.2 µM (active)"}, {"compound": "CC1CC(C)CN(C(=O)CSc2nc(Cc3cccs3)nc3ccccc23)C1", "note": "(stereo not given)", "Potency": "inactive"}, {"compound": "Nc1nc(-c2ccccc2)c(N=Nc2ccc(Cl)cc2)s1", "Potency": "inactive"}, {"compound": "Cc1cc(N2CCN(c3ncccn3)CC2)nc2ccc(NC(=O)C3CCC(C)CC3)cc12", "note": "(stereo not given)", "Potency": "5.01 µM (active)"}, {"compound": "COc1ccccc1OCC(=O)Nc1oc(-c2ccccc2)c(-c2ccccc2)c1C#N", "Potency": "inactive"}, {"compound": "Cc1cc(N2CCCCC2)nc2ccc(NC(=O)C3CCC(C)CC3)cc12", "note": "(stereo not given)", "Potency": "17.8 µM (active)"}, {"compound": "OCCNc1nc(Nc2ccc(Cl)cc2)nc(N2CCCC2)n1", "Potency": "35.5 µM (active)"}]}]}
